KCNH2 3.1 inh: blocks the human KCNH2 3.1 channel isoform | AID 720553 | U2OS KCNH2 3.1, thallium flux FluxOr; active compounds read low | activity change, % (tested at about 1.8 µM) | 340,000 compounds, 0.95% hits;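 active = maximum activity change below -70%; inconclusive = maximum activity change from -70% to -50%; inactive = maximum activity change above -50%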;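 also: thallium influx rate constant from kinetic fluorescence after stimulation buffer; % is scaled to controls: 0 for no effect and ±100 for the full control effect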
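Channel expression came from 3.1 mutant virus (1.77 x 10^8 /mL) applied to suspended U2OS cells for 4 h. Flux was tracked with FluxOr dye plus Red40 quencher, and kinetic rate constants normalized to controls.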
KB-3-1 tox: KB-3-1 parental cell cytotoxicity. KB-3-1 viability, CellTiter-Glo ATP luminescence, 72 h. Potency, µM (titrated, usually from 46.1 µM), most hits filed as cytotoxic. 400,000 compounds, 1.4% hits. AID 1347075; also: potency is read from the fitted curve at half-maximal effect; % is scaled to controls: 0 for no effect and ±100 for the full control effect; nearly all actives have a fitted effect of over 60% in size
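Screening of KB-3-1 cells (DMEM, 10% FBS, phenol-red free) ran from lowest to highest compound concentration; after 72 h at 37 °C viability was read luminescently and curves fitted.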
SW480 rerep: induces DNA re-replication in SW480 colon adenocarcinoma cells; SW480 DNA re-replication, Hoechst DNA content imaging, 48 h; Potency, µM (top dose mostly 46.1 µM), inactives show at the top dose re-replication activation, hits mostly activators; 340,000 compounds, 1.8% hits; also: potency is read from the fitted curve at half-maximal effect; % of control where 0% means no effect; nearly all actives have a fitted effect of over 55% in size
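Compounds, transferred as 23 nL by pin tool, were incubated with cells for 48 hr; DNA content per nucleus was then quantified by Hoechst staining and fluorescence plate imaging.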
MCF10A rerep: inducers of DNA re-replication in MCF 10A breast cells. MCF 10A DNA re-replication, Hoechst nuclear intensity, 48 h. Potency, µM (top dose mostly 46.1 µM), for inactives: at the top dose activity, positive = re-replication, most hits filed as activators. 350,000 compounds, 2.9% hits. AID 624296; also: potency is read from the fitted curve at half-maximal effect; % of control where 0% means no effect; nearly all actives have a fitted effect of over 50% in size
hERG WT inh: blocks the wildtype human KCNH2 potassium channel; U2OS, BacMam KCNH2, thallium flux FluxOr; active compounds read low; activity change, % at 1.84 µM; 340,000 compounds, 0.37% hits; AID 720551;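 active = maximum activity change below -70%; inconclusive = maximum activity change between -70% and -50%; inactive = maximum activity change above -50%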; also: % is scaled to controls: 0 for no effect and ±100 for the full control effect
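U2OS cells transduced with wild-type KCNH2 virus are loaded with FluxOr dye for 45 min, and thallium flux is measured in kinetic reads before and after stimulation buffer. Rate constants are normalized to DMSO controls.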
KB-V1 MDR tox: kills drug-selected multidrug resistant KB-V1 cells | AID 1347076 | Potency, µM (top dose mostly 46.1 µM), hits mostly cytotoxic | 400,000 compounds, 3.4% hits | KB-V1 MDR cells viability, CellTiter-Glo, 72 h; also: potency is read from the fitted curve at half-maximal effect; % is scaled to controls: 0 for no effect and ±100 for the full control effect; nearly all actives have a fitted effect of over 60% in size
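Cytotoxicity toward P-gp-expressing KB-V1 cells was determined as loss of CellTiter-Glo luminescence after 72 h at 37 degrees C. Compounds were tested in quantitative HTS format across a concentration range, with curves fitted to normalized data.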
The depositor's hits bear a star. Hits are enriched below; roughly 7.6% of the tested compounds scored in any of these assays. Unless noted, calls follow the shape of the dose curve; as a rule, active = well fitted curve in the direction sought with a large enough effect; inconclusive = small, poorly fitted or top-dose-only effect, or another doubt; inactive = no such curve, though single readings can be large; an effect the other way counts as inactive or inconclusive.

How did CN(C(=O)c1cc([N+](=O)[O-])ccc1N1CCCC1)C1CCCCC1 do in these assays?
KCNH2 3.1 inh: -10; KB-3-1 tox: inactive; SW480 rerep: -2%; MCF10A rerep: -1%; hERG WT inh: -16; KB-V1 MDR tox: inactive

What do the screens show for `O=C(CN1C(=O)C2(SCC(=O)N2c2ccccc2)c2ccccc21)NCc1ccccc1` (stereo unspecified)?
KB-3-1 tox: inactive; KB-V1 MDR tox: inconclusive

How did CN(C)c1ccc(/C=C/c2ccnc3ccc4ccccc4c23)cc1 do in these assays?
KB-3-1 tox: 1.6µM*; KB-V1 MDR tox: inactive

What do the screens show for `O=C(CCCCCn1c(=S)[nH]c2cc3c(cc2c1=O)OCO3)NCCc1ccccc1`?
KCNH2 3.1 inh: -87*; KB-3-1 tox: inactive; SW480 rerep: 0%; MCF10A rerep: 1%; hERG WT inh: -13; KB-V1 MDR tox: inactive

How did C=CCOc1c(Br)cc(C2C3=C(CCCC3=O)N(C)C3=C2C(=O)CCC3)cc1OCC do in these assays?
KCNH2 3.1 inh: 3; KB-3-1 tox: inactive; SW480 rerep: 23µM*; MCF10A rerep: -3%; hERG WT inh: 4; KB-V1 MDR tox: inactive

Results for O=C(Nc1cccc(NC(=O)c2ccc(-c3ccc(Br)cc3)o2)c1)c1ccccc1 ?
KCNH2 3.1 inh: -94*; KB-3-1 tox: inactive; SW480 rerep: inconclusive; MCF10A rerep: inconclusive; hERG WT inh: -4; KB-V1 MDR tox: inactive

How did CC(C)=CCc1c(O)cc2c(=O)c3ccc(O)cc3oc2c1O do in these assays?
KCNH2 3.1 inh: 10; KB-3-1 tox: inactive; SW480 rerep: 3%; MCF10A rerep: 15%; hERG WT inh: -1; KB-V1 MDR tox: inconclusive

What do the screens show for `COc1ccc(C)cc1NC(=O)CN1CCN(C/C=C/c2ccccc2)CC1`?
KCNH2 3.1 inh: -102*; KB-3-1 tox: inactive; SW480 rerep: inconclusive; MCF10A rerep: inconclusive; hERG WT inh: -98*; KB-V1 MDR tox: inactive

What do the screens show for `Cc1nc(NC(=S)NC(=O)c2cncc(Br)c2)ccc1Br`?
KCNH2 3.1 inh: -20; KB-3-1 tox: inconclusive; SW480 rerep: 7%; MCF10A rerep: 0%; hERG WT inh: -8; KB-V1 MDR tox: 3.7µM*

What do the screens show for `CCCC#Cc1cnc2c(c1)C(=O)N([C@H](C)CO)C[C@@H](C)[C@H](CN(C)S(=O)(=O)c1cccc(OC)c1)O2`?
KCNH2 3.1 inh: -3; KB-3-1 tox: inactive; hERG WT inh: 5; KB-V1 MDR tox: inactive

Results for O=C(Nc1cc(S(=O)(=O)N2CCCCC2)ccc1Cl)c1ccccc1NS(=O)(=O)c1ccc(F)cc1 ?
KCNH2 3.1 inh: -10; KB-3-1 tox: 4.6µM*; SW480 rerep: inconclusive; MCF10A rerep: inconclusive; hERG WT inh: -8; KB-V1 MDR tox: inconclusive

What do the screens show for `CSc1ccc(CN(C)CC(=O)NC(=O)NCCC2=CCCCC2)cc1`?
KCNH2 3.1 inh: -10; KB-3-1 tox: inactive; SW480 rerep: -8%; MCF10A rerep: -5%; hERG WT inh: 1; KB-V1 MDR tox: 21µM*

How did CCN(CC)c1ccc2c(c1)oc(=O)c1c(Cl)cc(=O)oc12 do in these assays?
KCNH2 3.1 inh: 0; KB-3-1 tox: inconclusive; SW480 rerep: 9.2µM*; MCF10A rerep: inconclusive; hERG WT inh: -23; KB-V1 MDR tox: inconclusive

Results for CCOC(=O)[C@]12CCCC=C1N(Cc1ccc(Cl)cc1Cl)C(=O)[C@H](CC(=O)NCCCOC)C2 ?
KB-3-1 tox: inactive; KB-V1 MDR tox: inactive

What do the screens show for `COc1ccc(S(=O)(=O)N2CCCCCC2)cc1C(=O)Nc1ccc(C)cn1`?
KCNH2 3.1 inh: 12; KB-3-1 tox: inactive; SW480 rerep: -79%; MCF10A rerep: -12%; hERG WT inh: -9; KB-V1 MDR tox: inactive
